Values joined by “and” are separate entries in the source; they are usually repeats but may differ in a detail not shown here. Equal entries are not always repeated. This is part of a sample that, as a whole, favours compounds with a hit. Of some 79,000 tested, about 15% had one in any assay. No stated cut-off is given here; in the data, active means growth inhibition above about 70%; inactive means the rest.
Tests used:
[1] = NCI Yeast Anticancer Drug Screen. Data for the rad50 strain (AID 155);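 further: 0% = growth of vehicle-only cultures of the same strain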; details: S. cerevisiae rad50 strain growth inhibition; at 50.0 µM; active compounds read high
In short: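 DNA repair mutant yeast, compound exposure, growth read-out; inhibition is taken relative to vehicle.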

[2] = NCI Yeast Anticancer Drug Screen. Data for the mec2-1 strain (AID 157); details: S. cerevisiae mec2-1 strain, at 50.0 µM, active compounds read high
In short: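 Mutant yeast (mec2-1) grown with compound; growth inhibition relative to vehicle control reported.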

[3] = NCI Yeast Anticancer Drug Screen. Data for the sgs1 mgt1 strain (AID 161);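 further: 0% = growth of cultures given vehicle only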; details: S. cerevisiae sgs1 mgt1 strain, at 50.0 µM, active compounds read high
In short: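 This yeast growth screen uses a strain with defined DNA-repair lesions; compound-treated growth is compared with vehicle-treated growth.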

[4] = NCI Yeast Anticancer Drug Screen. Data for the cln2 rad14 strain (AID 165);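 further: 0% = growth equal to vehicle treated cultures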; details: S. cerevisiae cln2 rad14 strain, at 50.0 µM, active compounds read high
In short: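 Readout is yeast growth inhibition versus vehicle-treated controls, using a strain with cln2 and rad14 alterations exposed to compound.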

[5] = NCI Yeast Anticancer Drug Screen. Data for the bub3 strain (AID 167); details: S. cerevisiae bub3 mutant strain, at 50.0 µM, active compounds read high
In short: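 In this screen, a yeast mutant lacking normal mitotic checkpoint function is challenged with compound. Relative growth versus vehicle gives the inhibition value.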

[6] = NCI Yeast Anticancer Drug Screen. Data for the mlh1 rad18 strain (AID 175); details: S. cerevisiae mlh1 rad18 strain growth inhibition; at 50.0 µM; active compounds read high
In short: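 Genetically defined yeast (DNA repair-deficient) exposed to compounds; growth inhibition determined relative to vehicle.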

Measured: growth inhibition

CCCCCCCC/C=C\CCCCCCCCOCC(O)CO (stereo unspecified)
inactive: [1] -8.65% and -26.1% | [2] -25.6% and -20.9% | [3] -1.8% and -4% | [4] -17.9% and 3.35% | [5] -25.4% and -31.6% | [6] -27.6% and -20.8%

COc1cc(-c2[o+]c3cc(O)cc(O)c3cc2O)cc(O)c1O
inactive: [1] 28.6% and 0.3% | [2] 17.6% and -25.1% | [3] 23.1% and 0.7% | [4] 12.5% and -24.9% | [5] 19.6% and 19.1% | [6] 30.2% and 24.2%

COc1cc2c(cc1OC)C1Cc3cc(OC)c(OC)cc3C(C2)N1C
inactive: [1] 23.4% and -37.9% | [2] 4.4% and -16.9% | [3] -6.2% and -5% | [4] 6.8% and 2.6% | [5] -5.25% and -3.2% | [6] -45% and -24.2%

Nc1ccc(S(=O)(=O)Nc2cnc3ccccc3n2)cc1
inactive: [1] -11.1% and -2.05% | [2] -1.95% and -1.25% | [3] 2.25% and -5.9% | [4] -20.2% and -30.1% | [5] -11.2% and -10.6% | [6] -4.45% and -6.45%

CC(=O)OCC(=O)c1ccc(-c2ccccc2)cc1
inactive: [1] 6.55% and 7.65% | [2] -14.8% and 4.5% | [3] 14.1% | [4] 8.35% and -22.8% | [5] 39.9% and 28.6% | [6] 18.8% and 23.9%

CC(=O)/C=C/C1=C(C)CCCC1(C)C
inactive: [1] -21.8% and 11.2% | [2] -8.35% and -10.9% | [3] -18.1% and -19.4% | [4] -14.7% and 8.05% | [5] -20.9% and 0.5% | [6] 11.8% and -2.2%

CN(C)CC1CCCC(CN(C)C)C1=O (stereo unspecified)
inactive: [1] -13.4% and -21.9% | [2] 26.9% and -9.95% | [3] -16% and -39.5% | [4] 33% and -30.4% | [5] -16.1% and -22.1% | [6] -2% and -13.8%

O=C(O)/C=C/c1ccc(Cl)cc1
inactive: [1] 16.8% and 8.15% | [2] -8.8% and -22.6% | [3] 16.8% and 2.3% | [4] -35.3% and -6.2% | [5] -3.9% and -3.4% | [6] 26.9% and 13.4%

CC(CCC(=O)O)C(=O)O (stereo unspecified)
inactive: [1] -16% and 17.4% | [2] -7.65% and -15.8% | [3] -8.6% and -4.6% | [4] -5.7% and 0.25% | [5] 4.95% and 11.3% | [6] -8.5% and 9.8%

COC1C(O)C(O)C(O)C(O)C1O (stereo unspecified)
inactive: [1] 0.95% and -11.2% | [2] -4.8% and -13.4% | [3] -0.35% and -18.1% | [4] 21.2% and 9.9% | [5] -3.1% and -31.4% | [6] -0.45% and -15.6%

COC(=O)c1ccc(O)cc1
inactive: [1] 27.3% and 4.9% | [2] 14.6% and 25.4% | [3] 13.8% and 12.4% | [4] 3.9% and 14.8% | [5] -11.6% and -4.5% | [6] 8.9% and -0.35%

O=C(O)C1CC[N-]CC1.O=C(O)C1CC[N-]CC1.[Cl][Pt+2][Cl]
inactive: [1] 14.8% and -3.75% | [2] 13.6% and -0.6% | [3] 24.4% and -1.25% | [4] -5.25% and -42.3% | [5] -5.8% and -2.85% | [6] 17.5% and 5.45%

Cc1ccc(C)c(NC(=O)CC2Sc3ccccc3NC2=O)c1 (stereo unspecified)
inactive: [1] -0.4% and -7.3% | [2] -25.8% and -19.4% | [3] 8.4% and -28.5% | [4] 21.9% and 8.45% | [5] 26.3% and 10.3% | [6] -5.05% and -88%

O=[N+]([O-])C(CO)(CO)CO
inactive: [1] -11.3% and 11.1% | [2] -6.25% and 1.95% | [3] -6% and 6.85% | [4] -22.4% and 3.45% | [5] -2.55% and 2.6% | [6] -7.2% and 2.65%

Cc1ccc(S(=O)(=O)NN=C2C(C)(C)CC2(C)C)cc1
inactive: [1] -21.9% and 21.2% | [2] 1.15% and -11.8% | [3] 8.55% and 6.6% | [4] 13.9% and -23.5% | [5] 6.15% and -2.85% | [6] -24.8% and 3.65%

CC1(C)Cc2[nH]c3ccccc3c2C(C)(C)N1
inactive: [1] -35% and 6.55% | [2] -16.4% and 23.3% | [3] -6.35% and 14.5% | [4] -64% and -6.15% | [5] -4.5% and 12.5% | [6] 3.8% and 10.5%

O=Nc1ccc(NO)cc1
inactive: [1] 29.9% and 34% | [2] 32.7% and 7.45% | [3] 33.5% and 20.3% | [4] -25.2% and 22.3% | [5] 3.2% and 47.5% | [6] 3.35% and 31.6%

COc1ccc2c(c1)CCC1C[C@@H]3C[C@]21C=CC3=O (stereo partly specified)
inactive: [1] 11.8% and -3.5% | [2] -11.8% and -6.75% | [3] 0.75% and 14.9% | [4] 9.6% and 8.05% | [5] 24% and 19.4% | [6] 5.15% and 11.7%

CN(C)c1ccc(/C=C2\c3ccccc3-c3ccc([N+](=O)[O-])cc32)cc1
inactive: [1] 20.9% and 6.65% | [2] -9.8% and -6.75% | [3] -21.1% and -11% | [4] -27.2% and -8.2% | [5] -19.6% and 4.45% | [6] -4.35% and 8%

O=C(O)c1cccc(S(=O)(=O)O)c1
inactive: [1] -22.6% and -9.2% | [2] -40.5% and -8.4% | [3] -1.2% and -9.2% | [4] -14.1% and 13% | [5] -2.05% and 0% | [6] 0.4% and 2.45%

COC1OC2COC(C)(C)OC2C1NS(=O)(=O)Cc1ccccc1 (stereo unspecified)
inactive: [1] 2.8% and 0.75% | [2] -6.85% and -9.65% | [3] -2.1% and -4.05% | [4] -32.6% and -34.1% | [5] -3.45% and -11.8% | [6] -14.1% and -6.35%

NC(N)=NC(N)=Nc1ccc(S(N)(=O)=O)cc1
inactive: [1] 21.6% and 10.5% | [2] 14.7% and 4.3% | [3] 13.4% and 14.7% | [4] -13.8% and -48.6% | [5] 34.2% and -9.8% | [6] 34.2% and 18.5%

O=C1OC(c2ccccc2)=N/C1=C\c1ccccc1O
inactive: [1] -4.65% and -9.75% | [2] -13.2% and -16.3% | [3] -0.2% and -1.3% | [4] 2.6% and 7.3% | [5] -1.7% and -13.6% | [6] -21.1% and -0.55%

O=C(O)C(O)C(O)C(O)C(=O)CO (stereo unspecified)
inactive: [1] -2.25% and -13.1% | [2] -27.3% and -1.05% | [3] -4.9% and -10.4% | [4] -32.6% and -40.5% | [5] -16.9% and -42.5% | [6] -19.2% and 13.7%

CC12CCC(C1)C(C)(C)C2OC(=O)c1ccccc1C(=O)O (stereo unspecified)
inactive: [1] 11.5% and 22.9% | [2] 29.1% and -13.2% | [3] 20.4% and -25.9% | [4] 4.6% and -8.6% | [5] 13.8% and 1.3% | [6] 8.9% and 5.2%

N#CC1OC1c1cccc[n+]1[O-] (stereo unspecified)
inactive: [1] 9.05% and 4.6% | [2] -7.8% and -3.3% | [3] 0.85% and -8.7% | [4] -45.9% and -29.5% | [5] -11.7% and -13.9% | [6] -3.15% and 8.5%
